Measurements as given in PubChem BioAssay (NCATS).
Inconclusive results are not listed. A call without a number means that no potency is given here. Active and inactive are the calls of the source. The call rests on the fitted dose curve; in most records, active means well fitted inhibition curve with a large enough effect; inconclusive means small, poorly fitted or top-dose-only effect; inactive means flat fitted curve, though single readings scatter.

Columns and labels:
Assay in all cases: qHTS profiling for inhibitors of Plasmodium falciparum proliferation (AID 504749); further: nearly all actives have a fitted effect of over 60% in size
Details in all cases: P. falciparum in erythrocytes, SYBR Green DNA, 72 h; series mostly up to 28.7 µM
CP211 = tested on: CP211
In short: (§1)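 Each compound contacts P. falciparum-infected red blood cells for 72 h at 37 C; lysis buffer (Tris, EDTA, saponin, Triton X, SYBR Green I) is added and fluorescence measured next morning; values normalized to controls.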

CP215 = tested on: CP215
In short: as §1

CP217 = tested on: CP217
In short: as §1

CP237 = tested on: CP237
In short: as §1

CP238 = tested on: CP238
In short: as §1

CP247 = tested on: CP247
In short: as §1

CP250 = tested on: CP250
In short: as §1

CP252 = tested on: CP252
In short: as §1

CP256 = tested on: CP256
In short: as §1

CP260 = tested on: CP260
In short: as §1
Potency means the concentration at half of the fitted maximal effect.

Structure (SMILES) | Potency (CP211) | Potency (CP215) | Potency (CP217) | Potency (CP237) | outcome (CP238) | Potency (CP247) | outcome (CP250) | outcome (CP252) | outcome (CP256) | outcome (CP260)
COc1ccccc1N1CCN(CCCNc2cc(=O)n(C)c(=O)n2C)CC1 | inactive | inactive | inactive | inactive | inactive | inactive | inactive | inactive | inactive | inactive
NCCS | inactive | inactive | inactive | inactive | inactive | inactive | inactive | inactive | inactive | inactive
O=C(O)c1c(Cl)c(Cl)c(Cl)c(Cl)c1-c1c2cc(I)c(=O)c(I)c-2oc2c(I)c(O)c(I)cc12 | inactive | inactive | inactive | inactive | inactive | inactive | inactive | inactive | inactive | inactive
Cc1cccc(C)c1OCC(C)N (stereo not drawn) | inactive | inactive | inactive | 6.31 µM (active) | inactive | inactive | inactive | inactive | inactive | inactive
O=C1NC(=O)C(c2ccccc2)(c2ccccc2)N1 | inactive | inactive | inactive | inactive | inactive | inactive | inactive | inactive | inactive | inactive
CN(C)CCC(c1ccccc1)c1ccccn1 (stereo not drawn) | inactive |  | inactive | inactive | inactive | inactive | inactive | inactive | inactive | inactive
CCN(CC)CCOC(=O)c1ccc(N)cc1 | inactive | inactive | inactive | inactive | inactive | inactive | inactive | inactive | inactive | inactive
CC/C(=C(\c1ccccc1)c1ccc(OCCN(C)C)cc1)c1ccccc1 |  |  | 11.2 µM (active) |  |  |  |  |  |  | 
O=c1[nH]cnc2c1ncn2[C@H]1CC[C@@H](CO)O1 | inactive | inactive | inactive | inactive | inactive | inactive | inactive | inactive | inactive | 
O=C1NCC2(CCN(CCc3ccccc3)CC2)O1 | inactive | inactive | inactive | inactive | inactive | inactive | inactive | inactive | inactive | 
C[N+](C)(C)CCCCCC[N+](C)(C)C | inactive | inactive | inactive | inactive | inactive | inactive | inactive | inactive | inactive | inactive
O=C(NCCN1CCOCC1)c1ccc(Cl)cc1 | inactive | inactive | inactive | inactive | inactive | inactive | inactive | inactive | inactive | inactive
CC(=O)c1ccc(S(=O)(=O)NC(=O)NC2CCCCC2)cc1 | inactive | inactive | inactive | inactive | inactive | inactive | inactive | inactive | inactive | inactive
O=C(O)Cc1cccc2ccccc12 | inactive | inactive | inactive | inactive | inactive | inactive | inactive | inactive | inactive | inactive
CC(=O)O[C@]1(C(C)=O)CC[C@H]2[C@@H]3C=C(Cl)C4=CC(=O)[C@@H]5C[C@@H]5[C@]4(C)[C@H]3CC[C@@]21C |  |  |  |  | inactive | inactive | inactive | inactive |  | 
CCOC(=O)O[C@]1(C(=O)OCCl)CC[C@@H]2[C@H]3CCC4=CC(=O)C=C[C@]4(C)[C@@H]3[C@@H](O)C[C@@]21C | inactive |  | inactive | inactive | inactive | inactive | inactive | inactive | inactive | inactive

Structure (SMILES) | Potency (CP211) | Potency (CP215) | Potency (CP217) | Potency (CP237) | outcome (CP238) | Potency (CP247) | outcome (CP250) | outcome (CP252) | outcome (CP256) | outcome (CP260)
O=C1Nc2ccc(Cl)cc2C(C#CC2CC2)(C(F)(F)F)O1 (stereo not drawn) | inactive |  | inactive | inactive | inactive | inactive | inactive | inactive | inactive | inactive
CCN1CCC[C@H]1CNC(=O)c1cc(S(N)(=O)=O)ccc1OC | inactive | inactive | inactive | inactive | inactive | inactive | inactive | inactive | inactive | inactive
CCN(CC)CCNC(=O)c1ccc(N)cc1 | inactive | inactive | inactive | inactive | inactive | inactive | inactive | inactive | inactive | inactive
CCN(CC)C(=O)c1ccc(O)c(OC)c1 | inactive | inactive | inactive | inactive | inactive | inactive | inactive | inactive | inactive | inactive
O=C(O)c1cc(-c2ccccc2)nc2ccccc12 | inactive | inactive | inactive | inactive | inactive | inactive | inactive | inactive | inactive | inactive
CC(=O)N[C@@H](CS)C(=O)O | inactive | inactive | inactive | inactive | inactive | inactive | inactive | inactive | inactive | inactive
Cc1cnc(C(=O)O)c[n+]1[O-] | inactive | inactive | inactive | inactive | inactive | inactive | inactive | inactive | inactive | 
COc1ccc(Cc2nccc3cc(OC)c(OC)cc23)cc1OC | inactive |  | inactive | inactive | inactive |  | inactive | inactive | inactive | inactive
C[C@@H](O)[C@H]1C(=O)N2C(C(=O)O)=C(S[C@@H]3CN[C@H](C(=O)N(C)C)C3)[C@H](C)[C@H]12 | inactive | inactive | inactive | inactive | inactive | inactive | inactive | inactive | inactive | inactive
CC1(C)O[C@H]2C[C@@H]3[C@H]4CCC5=CC(=O)C=C[C@]5(C)[C@@]4(F)[C@@H](O)C[C@]3(C)[C@]2(C(=O)CO)O1 | inactive | inactive | inactive | inactive | inactive | inactive | inactive | inactive | inactive | inactive
CCCNC(=O)NS(=O)(=O)c1ccc(Cl)cc1 | inactive | inactive | inactive | inactive | inactive | inactive | inactive | inactive | inactive | inactive
CC1=C(/C=C/C(C)=C/C=C/C(C)=C/C(=O)Nc2ccc(O)cc2)C(C)(C)CCC1 | 10.7 µM (active) | 10.7 µM (active) |  |  |  | 7.94 µM (active) |  |  | inactive | 
CCCCCN(C)CCC(O)(P(=O)(O)O)P(=O)(O)O | inactive | inactive | inactive | inactive | inactive | inactive | inactive | inactive | inactive | inactive
Clc1ccc(Cn2c(CN3CCCC3)nc3ccccc32)cc1 | inactive |  | inactive |  | inactive | inactive | inactive | inactive | inactive | 
NC(N)=Nc1nc(CSCC/C(N)=N/S(N)(=O)=O)cs1 | inactive | inactive | inactive | inactive | inactive | inactive | inactive | inactive | inactive | inactive
CC(=O)CCCCn1c(=O)c2c(ncn2C)n(C)c1=O | inactive | inactive | inactive | inactive | inactive | inactive | inactive | inactive | inactive | inactive
